For this assay, the target named is T1, Aspartate--tRNA(Asp/Asn) ligase (Mycobacterium tuberculosis (strain ATCC 25618 / H37Rv)) (UniProt P9WFW3).
T1 sequence (whole entry): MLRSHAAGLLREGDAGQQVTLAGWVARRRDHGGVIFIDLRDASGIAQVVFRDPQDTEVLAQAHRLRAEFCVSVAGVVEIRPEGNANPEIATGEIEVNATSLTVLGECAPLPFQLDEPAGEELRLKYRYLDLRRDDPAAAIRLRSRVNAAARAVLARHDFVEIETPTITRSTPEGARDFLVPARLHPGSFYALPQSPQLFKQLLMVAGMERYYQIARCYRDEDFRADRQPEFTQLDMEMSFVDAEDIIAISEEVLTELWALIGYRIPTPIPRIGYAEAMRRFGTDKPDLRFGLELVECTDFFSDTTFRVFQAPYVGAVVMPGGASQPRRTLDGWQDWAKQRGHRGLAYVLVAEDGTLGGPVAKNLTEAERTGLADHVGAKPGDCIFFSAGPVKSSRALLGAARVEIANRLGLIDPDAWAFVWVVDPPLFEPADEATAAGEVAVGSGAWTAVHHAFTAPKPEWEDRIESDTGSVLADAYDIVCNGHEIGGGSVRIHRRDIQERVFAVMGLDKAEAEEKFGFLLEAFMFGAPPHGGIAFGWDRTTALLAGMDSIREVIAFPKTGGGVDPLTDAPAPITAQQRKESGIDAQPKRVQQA
The experiment in a line: Assay for Asp RNA synthetase-1 from Mycobacterium tuberculosis. Also on record: scale not given: in the data most compounds retested in dose-response had high values. The class given is functional. Conditions: 30 µM.
With `Cc1cnn(C2CN(CC(O)c3ccc(F)cc3)C2)c1` (centres undefined), the Percent Effect was -2.19%.

Regarding `CCc1nsc(NC2CCCn3nc(CC)nc32)n1` (centres undefined), the Percent Effect came to 1.74%.

On to `O=C1O[C@@H]2CN(Cc3cccc(F)c3)C[C@@H]2N1CCCN1CCOCC1`, for which the Percent Effect came to 0.287%.

As for `FC(F)(F)C1CCCn2c(CNCc3ccsc3)nnc21` (centres undefined), the Percent Effect is -1.78%.

On to `CCN1CC2(CCN(CCOCCO)CC2)CC(c2ccccc2)C1=O` (centres undefined), for which the Percent Effect is -2.77%.

As for `CC(C)N1CCC(NCc2cccnc2N(C)C)CC1`, the Percent Effect is -1.8%.

`O=C(O)c1ccc(F)c(S(=O)(=O)Nc2c(F)cccc2-n2cccn2)c1`: the Percent Effect was -1.78%.

On to `CN1CCCC(CNC(=O)N2CCN(Cc3ccon3)CC2)C1` (centres undefined), for which the Percent Effect is -6.42%.

For `O=C(NCCNS(=O)(=O)c1ccc2c(c1)CCCC2)c1ccoc1`, the Percent Effect amounted to 8.29%.

As for `CN(CCNC(=O)N1CCN(Cc2ccon2)CC1)C1CCCC1`, the Percent Effect was -5.04%.

For the compound `CCNC(=O)c1ccc(N2CCCC(c3nccn3C(C)C)C2)nc1` (centres undefined), the Percent Effect is -3.8%.

On to `CCc1nc(CNC(=O)Nc2ccc(C(=O)NC)cc2C)cs1`, for which the Percent Effect was -0.0804%.

Turning to `CC(=O)c1cn(CC(=O)NC(C(=O)O)C(C)C)c2ccccc12` (centres undefined), the Percent Effect was -0.402%.

`CSCCC1c2nc[nH]c2CCN1Cc1cc(Cl)ccc1O` (centres undefined): the Percent Effect came out at 0.954%.

With `CCn1cc(CN(C)C(=O)c2cccc(CCC(C)(C)O)c2)cn1`, the Percent Effect is -0.126%.

`COc1c(C)cnc(CSc2nnc(C)s2)c1C`: the Percent Effect was -1.18%.

Consider `Cn1c(C(=O)N2CCC(C(=O)N3CCCC3)CC2)c(Cl)c2ccccc21`, for which the Percent Effect is -5.07%.

In the case of `Cc1nonc1CN(C)CC1(O)CCCN(CCC2CCCCC2)C1=O` (centres undefined), the Percent Effect was 0.149%.

For `Cc1cnn(CCNCc2ccc(OCC(N)=O)cc2)c1`, the Percent Effect is -4.2%.

Source of the values: ChEMBL document CHEMBL3988442, “University of Dundee, Small-Polar-MMV Screening Library” (2021).
